A selection: hits, their analogues and other compounds. The true share with any hit is near 3.5%.
GPR151 ag: human GPR151 activation. activation, % at 11.2 µM. Q8TDV0. 650,000 compounds, 1% hits. PathHunter beta-arrestin GPR151 cells, luminescence; in the data active = activation above about 4.9%
TEAD-YAP block: TEAD-YAP interaction inhibition. AID 1259422. HEK-TIYL cells, TEAD-Gal4/YAP UAS-luciferase luminescence. 640,000 compounds, 1.4% hits. inhibition, % at 9.12 µM; in the data active = inhibition above about 32%
MITF inh: human MITF inhibition, primary screen; O75030; AlphaScreen MITF homodimerization, bead proximity signal; inhibition, % at 2.6 µM; 650,000 compounds, 0.91% hits; AID 1259374; in the data active = inhibition above about 50%
Target sequence (O75030 whole entry, looked up): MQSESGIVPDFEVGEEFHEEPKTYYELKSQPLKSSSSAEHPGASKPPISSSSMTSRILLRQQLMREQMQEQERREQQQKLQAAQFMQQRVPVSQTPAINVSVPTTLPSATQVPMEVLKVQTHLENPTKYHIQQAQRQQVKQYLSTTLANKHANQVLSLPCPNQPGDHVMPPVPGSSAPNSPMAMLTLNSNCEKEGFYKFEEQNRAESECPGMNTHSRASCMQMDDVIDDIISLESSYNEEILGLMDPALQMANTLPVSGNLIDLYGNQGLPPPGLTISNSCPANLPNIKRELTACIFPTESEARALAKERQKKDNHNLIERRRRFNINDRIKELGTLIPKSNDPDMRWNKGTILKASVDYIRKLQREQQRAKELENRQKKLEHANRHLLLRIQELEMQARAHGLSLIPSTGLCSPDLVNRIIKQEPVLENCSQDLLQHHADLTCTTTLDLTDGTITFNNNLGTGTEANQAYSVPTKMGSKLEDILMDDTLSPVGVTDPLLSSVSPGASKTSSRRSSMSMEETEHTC
FBW7 activator: human FBW7 E3 ligase activation, primary screen. 650,000 compounds, 0.13% hits. normalized activity (activation), % at 26.1 µM. Q969H0. AlphaScreen FBW7–phospho-cyclin E peptide binding, activator screen; in the data active = normalized activity above about 1.9%;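 note: purified mutant Fbw7 with reduced substrate affinity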
MITF confirm: confirmation of human MITF inhibitors. AID 1259372. shares compounds with MITF inh. 4,700 compounds, 16% hits. AlphaScreen MITF homodimerization, biotin/His-MITF beads. inhibition, % at 2.6 µM;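 active = inhibition above a cutoff derived from the DMSO control wells, cut at about 28% in these data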;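 note: inhibitors lower the bead chemiluminescence by keeping MITF from dimerizing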
AS interf DR: counter-screen: compounds optically interfering with AlphaScreen; AlphaScreen optical interference counterscreen, cell-free; AID 1259373; IC50, µM; 480 compounds, 6% hits; shares compounds with MITF inh; call rule not given here
AlphaScreen intf2: optically interferes with AlphaScreen signal | 4,700 compounds, 7.6% hits | LysRS AlphaScreen counterscreen, signal interference, triplicate | inhibition, % at 2.6 µM | shares compounds with MITF inh;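 active = inhibition above a cutoff derived from the DMSO control wells, cut at about 30% in these data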
Of the large screens only hits and unclear results are named; the others gave an inactive call (follow-up assays come after a bar, where shown); ! = not active in a repeat.

O=c1oc2ccccc2c(O)c1Cc1cc(Cl)c2cccnc2c1O	none
COc1ccc(Br)cc1CN1CCN(S(=O)(=O)Cc2ccccc2)CC1	MITF inh 62 | MITF confirm inactive | AlphaScreen intf2 inactive
CCOC(=O)N1CCN(C(=O)CN2CCN(CC)CC2)CC1	MITF inh 70.6 | MITF confirm inactive | AlphaScreen intf2 inactive
COCCCNc1nc2nonc2nc1N(C)Cc1ccccn1	none
Cc1cc(Cl)ccc1OCCN1CCNCC1	MITF inh 73 | MITF confirm inactive | AlphaScreen intf2 inactive
CN(C)c1ccc(NC(=O)CSc2ncccc2C(=O)O)cc1	MITF inh 64 | MITF confirm 75 | AS interf DR inactive | AlphaScreen intf2 inactive
Cc1ccc([N+](=O)[O-])cc1S(=O)(=O)Nc1ccc(Nc2ncccc2[N+](=O)[O-])cc1	MITF inh 97 | MITF confirm 97 | AS interf DR inactive | AlphaScreen intf2 inactive
Cc1sc2nc(C)n3c(=O)n(CC(=O)NCc4ccco4)nc3c2c1C	MITF inh 51 | MITF confirm 29 | AS interf DR inactive | AlphaScreen intf2 inactive
CCC(C)NCCOc1ccc(Br)cc1 (stereo not drawn)	MITF inh 75.7 | MITF confirm inactive | AlphaScreen intf2 inactive
CCNc1nc(NCC)n2c(SCc3ccc(C)cc3)nnc2n1	none
O=C(O)CCCCCn1c(SCc2nc3ccccc3[nH]2)nc2ccsc2c1=O	MITF inh 61 | MITF confirm inactive | AlphaScreen intf2 inactive
Cc1ccc(N2C(=O)C=CC2=O)cc1[N+](=O)[O-]	none
CC1CCC(N2CCN(Cc3cccc(F)c3)CC2)CC1 (stereo not drawn)	MITF inh 54 | MITF confirm inactive | AlphaScreen intf2 inactive
CCC(C)NC(=O)CN(c1ccc(OC)cc1OC)S(=O)(=O)c1ccc(C)cc1 (stereo not drawn)	none
Cc1ncn(-c2ccc(N(C)c3ncc4cccc(-c5ccn[nH]5)c4n3)cc2)n1	MITF inh 58 | MITF confirm 57 | AS interf DR inactive | AlphaScreen intf2 inactive
C=C1c2c(Cl)ccc(O)c2C(O)=C2C(=O)[C@]3(O)C(O)=C(C(N)=O)C(=O)[C@@H](N(C)C)[C@@H]3[C@@H](O)[C@H]12	MITF inh 62.8 | MITF confirm 85.3 | AS interf DR inactive | AlphaScreen intf2 30.1!
CC(=C/C(=O)O)/C=C/c1ccco1	MITF inh 68.0 | MITF confirm inactive | AlphaScreen intf2 inactive
COc1ccc2c(c1)CC(C(=O)Nc1ccc(-c3cn[nH]c3)cc1OCC#N)CO2 (stereo not drawn)	MITF inh 52 | MITF confirm 43 | AS interf DR inactive | AlphaScreen intf2 inactive
COc1ccccc1NC(=O)CNCCN1CCOCC1	MITF inh 86 | MITF confirm inactive | AlphaScreen intf2 inactive
O=S(=O)(c1ccccc1)N1CCN(Cc2ccco2)CC1	none
O=C1O[C@H](C(O)CO)C(O)=C1O (stereo partly drawn)	MITF inh 76! | MITF confirm 47 | AS interf DR inactive | AlphaScreen intf2 inactive
N#Cc1ccc(C(=O)CSc2nnc(-c3c[nH]c4ccccc34)o2)cc1	none
COc1cc(Nc2nc(NCCN3CCOCC3)nc3c2ncn3-c2ccsc2)cc(OC)c1OC	none
Cc1cc(OCCOCCN2CCNCC2)cc(C)c1Cl	MITF inh 64 | MITF confirm inactive | AlphaScreen intf2 inactive
COc1cc2c(cc1OC)CN(Cc1cc(OC)c3c(c1)OCO3)CC2	none
O=C1CN(C(=O)Nc2ccc3ccccc3c2)C(c2ccccc2)c2cc(Br)ccc2N1 (stereo not drawn)	none
COc1ccc(C(=O)CSc2nnc(N)s2)cc1OC	none
CC(=O)Nc1ccc(C(=O)NCc2ccc3c(c2)OCO3)cc1	none
CC(=O)Nc1ccc(S(=O)(=O)N2CCN(Cc3ccccc3C(F)(F)F)CC2)cc1	MITF inh 70 | MITF confirm inactive | AlphaScreen intf2 inactive
CCCCCC(C)(C)NC(=O)CN1CCOCC1	MITF inh 51 | MITF confirm inactive | AlphaScreen intf2 inactive
COc1ccc(OC)c(S(=O)(=O)NCc2cccnc2)c1	none
CCN(C(=O)c1ccccn1)c1nc2c(s1)CCc1oc(C)cc1-2	MITF inh 77.2 | MITF confirm 36.8 | AlphaScreen intf2 77.3
CC1(C)S[C@@H]2[C@H](NC(=O)[C@H](C(=O)O)c3cccs3)C(=O)N2[C@H]1C(=O)O	none
CCSc1nnc(NC(=O)c2c(-c3ccccc3Cl)noc2C)s1	MITF inh 114 | MITF confirm inactive | AlphaScreen intf2 inactive
COC(=O)c1cc(S(=O)(=O)N2CCc3ccccc32)cn1C	none
COc1ccc(CNC(=O)c2nn3c(c2Cl)NC(c2ccc(OC)cc2)CC3C(F)(F)F)cc1 (stereo not drawn)	none

Screening results: PubChem BioAssay, The Scripps Research Institute Molecular Screening Center
